Experiment [1] concerns Human papillomavirus type 1a protein E7 (residues 44-93). Nature of the experiment: HPV1a E7 fragment binders on microarrays, primary screen, biochemical, small-molecule microarray, residues 44-93, 635 nm fluorescence (AID 1108).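 Note: E7 fragment applied at 1 µg/mL in TBST for 1 h at 4 C; score combines spot fluorescence with its signal to noise ratio.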 Particulars: small-molecule microarray binding, fluorescence 635 nm; higher = more signal.
Experiment [2] is described as follows: modulators of HCV replicon luciferase signal, primary screen, HCV replication inhibitor project, Huh7 cells, luciferase reporter (AID 1109).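 Note: huh7 hepatoma cells harbouring a luciferase neomycin HCV replicon reporter; luciferase luminescence as measure of HCV replicon replication; test concentration not given here.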 Particulars: 48 h, higher = more signal. (Replicon systems follow genome replication, usually without infectious particles.)
In experiment [3] the target is Left-right determination factor 2 (Homo sapiens) (UniProt O00292). In words: LEFTY2 binders on small-molecule microarrays, primary screen, biochemical, small-molecule microarray, 635 nm fluorescence scan (AID 1110). The settings on record: LEFTY2 binding, higher = more signal.
Chain of Left-right determination factor 2 (Homo sapiens) (O00292 whole entry, looked up): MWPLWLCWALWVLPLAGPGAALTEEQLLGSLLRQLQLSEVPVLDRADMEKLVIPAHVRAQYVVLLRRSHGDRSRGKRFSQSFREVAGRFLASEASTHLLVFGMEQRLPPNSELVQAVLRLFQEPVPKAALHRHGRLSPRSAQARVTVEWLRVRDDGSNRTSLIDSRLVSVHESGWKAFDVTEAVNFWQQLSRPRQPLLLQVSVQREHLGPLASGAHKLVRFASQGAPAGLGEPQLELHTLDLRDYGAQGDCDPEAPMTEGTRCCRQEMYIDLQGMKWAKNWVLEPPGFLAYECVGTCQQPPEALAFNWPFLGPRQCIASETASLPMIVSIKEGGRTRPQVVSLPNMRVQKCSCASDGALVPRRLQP
Experiment [4] has as its target Calmodulin-1 (Homo sapiens) (UniProt P0DP23). In words: CALM1 binders on microarrays, EGTA buffer, profiling panel, biochemical, small-molecule microarray, Cy5-labelled CALM1 (AID 1111).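 Note: labelled calmodulin applied in Tris saline Tween buffer holding calcium plus EGTA and DTT.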 Particulars: Cy5-CALM1 binding fluorescence, higher = more signal.
For experiment [5] the target is unchanged. Nature of the experiment: calcium-bound CALM1 binders on microarrays, profiling panel, artefact control for SMM control-protein annotation, biochemical, small-molecule microarray, Cy5-labelled CALM1, plus calcium (AID 1112).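 Note: score merges spot fluorescence with signal to noise from triplicate slides.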 Particulars: Cy5-CALM1 binding fluorescence, higher = more signal.
A short description of experiment [6]: small-molecule microarray binders of probe aWnt5a, primary screen, biochemical, biotinylated probe, 635/667 nm fluorescence (AID 1113).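 Note: score merges 667 nm fluorescence intensity with signal-to-noise per printed feature.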 The settings on record: higher = more signal.
Experiment [7] is described as follows: small-molecule microarray binders of probe aShh, primary screen, biochemical, biotinylated probe, 635/667 nm fluorescence (AID 1114).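 Note: probe is biotin-labelled aShh protein from a stem cell growth factor screen; measures binding of labelled protein to compounds printed on the slide; score merges feature fluorescence at 667 nm with signal-to-noise.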 Particulars: higher = more signal.
Experiment [8] in a line: small-molecule microarray binders of probe aNog, primary screen, biochemical, biotinylated probe, 635/667 nm fluorescence (AID 1115).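 Note: probe is biotinylated aNog protein used at 0.15 µg/mL for 1 h at 4 C; z-score combines 667 nm fluorescence of each spot with its signal to noise.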 The settings on record: higher = more signal.
Experiment [9] concerns the target Torsin-1A-interacting protein 1 (Homo sapiens) (UniProt Q5JTV8). In words: LAP1 binders from COS7 cell lysate, primary screen, small-molecule microarray, 635/667 nm fluorescence (AID 1116). Particulars: COS7-hLAP1 lysate binding, 635 nm fluorescence, higher = more signal.
In experiment [10] the target is Alpha-bungarotoxin (Bungarus multicinctus) (UniProt P60615). Nature of the experiment: alpha-bungarotoxin binders on microarray, profiling panel, artefact control for SMM control protein annotation, biochemical, small-molecule microarray, Alexa647 label, 635/667 nm fluorescence (AID 1117). Particulars: alpha-BTX-A647 binding fluorescence, higher = more signal.
Chain of Alpha-bungarotoxin (Bungarus multicinctus) (P60615 whole entry, looked up): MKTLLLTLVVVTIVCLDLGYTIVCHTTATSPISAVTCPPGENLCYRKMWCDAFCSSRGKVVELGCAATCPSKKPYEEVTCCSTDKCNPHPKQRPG

Data on 18 compounds can be found in PubChem BioAssay.

Structures are written as SMILES.

Chain of Torsin-1A-interacting protein 1 (Homo sapiens) (Q5JTV8 whole entry, looked up): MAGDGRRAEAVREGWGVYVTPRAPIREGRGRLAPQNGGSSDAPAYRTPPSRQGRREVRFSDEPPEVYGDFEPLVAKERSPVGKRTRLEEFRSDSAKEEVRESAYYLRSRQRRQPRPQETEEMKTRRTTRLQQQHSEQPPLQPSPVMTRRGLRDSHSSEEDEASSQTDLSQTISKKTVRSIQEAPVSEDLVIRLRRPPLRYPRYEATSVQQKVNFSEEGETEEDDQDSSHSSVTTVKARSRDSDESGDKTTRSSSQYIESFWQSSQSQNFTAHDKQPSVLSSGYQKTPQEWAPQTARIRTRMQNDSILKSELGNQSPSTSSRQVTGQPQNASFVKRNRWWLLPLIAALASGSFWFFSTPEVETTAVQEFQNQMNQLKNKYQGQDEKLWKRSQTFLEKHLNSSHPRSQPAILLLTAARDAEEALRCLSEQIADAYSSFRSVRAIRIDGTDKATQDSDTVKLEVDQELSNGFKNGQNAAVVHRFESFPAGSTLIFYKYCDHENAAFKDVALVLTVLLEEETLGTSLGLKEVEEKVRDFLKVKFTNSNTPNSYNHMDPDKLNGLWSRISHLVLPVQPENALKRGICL

`CCCCc1nc2c(c3c1C[C@H](C)OC3)CN(CCC(C)C)CC2`: the composite z-score is 1.23 in experiment [1]; 0.893 in [3]; -0.0635 in experiment [4]; -0.747 in experiment [5]; -0.0704 in experiment [6]; -0.164 in experiment [7]. For the same compound, the composite z-score in experiment [8] was found to be 0.372; in experiment [9], 0.089; in [10], 0.595. The z-score in experiment [2] is -0.953.

Turning to `O=C1[C@H]2[C@H]3[C@H](O)[C@H](O)CC(=NO[C@@H]4O[C@H](CO)[C@@H](O)[C@H](O)[C@H]4O)[C@@H]3CC[C@H]2C(=O)N1Cc1ccccc1`, the composite z-score is 0.33 in [1]; 0.792 in [3]; -0.225 in experiment [4]; -1.24 in [5]; -0.136 in experiment [6]; 0.225 in experiment [7]. The values for the composite z-score in experiment [8], in [9] and in experiment [10] were -0.433, 0.392 and -0.187, respectively. In experiment [2], this compound had a z-score of 0.506.

For the compound `CC(C)[C@@H](OCc1ccccc1)[C@H](C)C=NO[C@H](C)c1cn([C@H](CO)Cc2ccccc2)nn1`, the composite z-score in experiment [1] was 0.639; in experiment [3], 0.521; in experiment [4], -0.211; in experiment [5], -0.669; in experiment [6] it was -0.156; in experiment [7] it was -0.0709. Moreover, the results for the composite z-score in experiment [8], in experiment [9] and in [10] were -0.216, 0.113 and 0.263, respectively. Further, in experiment [2], the z-score is -2.09.

Turning to `O=C1[C@H]2[C@H]3[C@H](O)[C@H](O)CC(=NOCc4ccccc4)[C@H]3CC[C@H]2C(=O)N1c1ccc(F)cc1F`, the composite z-score in [1] was -0.642; in [3], 0.349; in experiment [4] it was -0.251; in experiment [5] it was -0.349; in [6], -0.123; in experiment [7], -0.339. The results for the composite z-score in experiment [8], in experiment [9] and in experiment [10] were -0.47, -0.273 and -0.0546, respectively. In experiment [2], the z-score is 0.473.

Consider `COC(=O)CC=C[C@@H](C)[C@@H](C=NO[C@H](C)c1cn([C@@H]2COC[C@H]2O)nn1)OC`, for which the composite z-score in experiment [1] is 0.768; in experiment [3], 0.589; in experiment [4], -0.662; in experiment [5] it was -0.793; in [6] it was -0.0478; in experiment [7], -0.291. Moreover, the composite z-score in experiment [8] was -0.0762; in experiment [9] it was -0.306; in experiment [10], 1.01. Besides, the z-score in experiment [2] is 0.128.

With `CC(CCC(=O)OC[C@H]1O[C@H](C#Cc2ccccc2)C=C[C@@H]1Oc1ccc(C)cc1)=NOC[C@@H](O)COCc1ccco1`, the composite z-score in [1] was -0.412; in experiment [3], -5.42; in experiment [4], -1.49; in experiment [5], -1.96; in [6] it was -0.426; in experiment [7], -0.206. Besides, the composite z-score in [8] is -0.732; in experiment [9] it was -1.87; in experiment [10], -0.818. In [2], the z-score is -0.635.

Take `COc1ccc(O[C@H]2C=C[C@@H](c3ccccc3)O[C@@H]2COC(=O)CCC(C)=NO[C@H](C)c2cn([C@@H]3COC[C@H]3O)nn2)cc1`: the composite z-score in [1] is 0.765; in experiment [3], 0.51; in [4], -0.121; in experiment [5], -0.686; in [6] it was -0.119; in experiment [7], 0.0062. Besides, the composite z-score was -0.185 in experiment [8], 0.68 in experiment [9] and 1.19 in [10]. In [2], this compound came in with a z-score of -2.82.

Regarding `C[C@H](c1ccccc1)N1C(=O)[C@H]2[C@@H]3C(=CC[C@H]2C1=O)C(=O)[C@H]1O[C@H]1[C@H]3O`, the composite z-score in [1] was -0.546; in [3], 0.429; in [4], -0.119; in experiment [5], -0.932; in experiment [6], -0.0405; in experiment [7] it was 0.0402. For the same compound, the composite z-score in experiment [8] was -0.416; in experiment [9] it was 0.326; in [10], -0.0114. In experiment [2], this compound had a z-score of -4.71.

`CC1CC/C=C\[C@H]2OC34C=CCN(Cn5nnc6ccccc65)C(=O)[C@H]3N(CCO)C(=O)[C@@H]4C2C(=O)O1` (stereo not given in full): the composite z-score in experiment [1] is -0.487; in experiment [3] it was -0.28; in [4], -0.614; in experiment [5], 0.383; in experiment [6], -0.147; in [7], -0.291. Also, the composite z-score in experiment [8] is -0.256; in [9], 2; in experiment [10] it was -0.118. The compound also displayed a z-score in experiment [2] of -0.505.

Consider `COc1ccc(COC(=O)NN=C2C[C@@H](O)[C@@H](O)[C@@H]3[C@@H]4C(=O)N(c5ccc(F)cc5F)C(=O)[C@@H]4CC[C@@H]23)cc1`, for which the composite z-score in [1] was -0.0514; in [3], -0.151; in [4], 0.0539; in experiment [5], -0.325; in experiment [6], -0.096; in [7], -0.221. In addition, the figures for the composite z-score in experiment [8], in experiment [9] and in [10] were 0.041, 0.599 and 0.626, respectively. In addition, the z-score in experiment [2] is -0.76.

Turning to `O=C1O[C@@H](c2ccccc2)[C@@H](c2ccccc2)N2[C@@H](c3ccc(OCCO)cc3)[C@]3(C(=O)Nc4ccc(C#CCCO)cc43)[C@@H](C(=O)N3CCCCCCC3)[C@H]12`, the composite z-score in experiment [1] is -0.516; in experiment [3], 1.07; in experiment [4] it was 2.62; in experiment [5], 1.06; in experiment [6] it was 0.935; in [7] it was 2.18. Also, the figures for the composite z-score in experiment [8], in experiment [9] and in [10] were 2.81, 4.07 and 2.78, respectively. The z-score in experiment [2] is -0.777.

Regarding `CC(C)N1CC=CC23O[C@@H]4C=CCCOC(=O)C4[C@H]2C(=O)N(CCCCCCO)[C@@H]3C1=O` (stereo not given in full), the composite z-score is -0.558 in [1]; -1.39 in experiment [3]; -0.0847 in experiment [4]; 0.749 in experiment [5]; -0.252 in [6]; -0.221 in experiment [7]. Further, the composite z-score is 0.0432 in experiment [8], -0.423 in experiment [9] and -0.866 in experiment [10]. In experiment [2], this compound yielded a z-score of -0.845.

For the compound `O=C(CS)NCCCCCNC(=O)[C@@H]1C[C@@H]2C(=O)N[C@@H](Cc3ccccc3)C(=O)N2[C@@H]1c1ccc(O)cc1`, the composite z-score in experiment [1] was 0.985; in [3], 0.514; in [4] it was 0.283; in experiment [5], -0.11; in [6], 0.0004; in experiment [7], 0.149. The results for the composite z-score in experiment [8], in experiment [9] and in experiment [10] were -0.122, 0.858 and 1.48, respectively. In addition, the z-score in [2] is -0.374.

Regarding `COc1ccc([Si](C)(C)[C@@H]2[C@@H](CCO)O[C@]3(C(=O)N(Cc4ccc(NC(C)=O)cc4)c4ccccc43)[C@H]2C)cc1`, the composite z-score turned out to be 1.43 in experiment [1]; 0.621 in experiment [3]; 1.07 in experiment [4]; 0.521 in [5]; 0.0136 in experiment [6]; 0.441 in experiment [7]. For the same compound, the composite z-score is 0.715 in [8], 0.802 in experiment [9] and 1.21 in experiment [10]. This compound also showed a z-score in experiment [2] of -5.21.

`C[C@@H]1C=CCC(=O)OC[C@H](C)C(=O)OC[C@H]2O[C@H]1C=C[C@H]2O`: the composite z-score in [1] is 0.0717; in experiment [3] it was 0.71; in experiment [4] it was -0.239; in experiment [5], -1.16; in [6], -0.228; in experiment [7] it was -0.0793. In addition, the results for the composite z-score in experiment [8], in experiment [9] and in experiment [10] were -0.278, -0.0644 and -0.108, respectively. The same compound returned a z-score in experiment [2] of -2.33.

On to `CC(CCC(=O)OC[C@H]1O[C@H](C#Cc2ccccc2)C=C[C@@H]1Oc1ccc(C)cc1)=NO[C@@H](C)c1cn([C@H](CO)Cc2ccccc2)nn1`, for which the composite z-score was 0.507 in experiment [1]; 0.381 in [3]; -0.329 in [4]; -0.385 in [5]; -0.152 in experiment [6]; 0.108 in experiment [7]. The results for the composite z-score in [8], in experiment [9] and in experiment [10] were -0.12, -0.0538 and 1.76, respectively. Also, the z-score in experiment [2] was -1.97.

With `O=C(NN=C1C[C@@H](O)[C@@H](O)[C@@H]2[C@@H]3C(=O)N(c4ccc(F)cc4F)C(=O)[C@@H]3CC[C@@H]12)OCc1ccccc1`, the composite z-score is 0.782 in experiment [1]; 0.312 in experiment [3]; -0.0007 in [4]; -0.226 in [5]; 0.0354 in experiment [6]; -0.0553 in experiment [7]. Further, the composite z-score is -0.562 in [8], 0.547 in [9] and 0.736 in experiment [10]. This compound also came in with a z-score in experiment [2] of -0.769.

Regarding `CC(CCN1CCc2nc(-c3ccccc3)c(-c3ccccc3)cc2C1)=NOC(C)CN1CCCCc2nc(C)c(C)cc21` (stereo not given), the composite z-score in experiment [1] was 1.27; in experiment [3], 0.573; in experiment [4], 0.578; in [5], -0.0705; in experiment [6], -0.0819; in [7], -0.202. Besides, the composite z-score is -0.077 in experiment [8], 0.787 in experiment [9] and 0.799 in experiment [10]. Moreover, the z-score in [2] is -2.03.
